A number with no mark means an inactive call.
Tested on: Pseudomonas aeruginosa PA14 dppBCDF deletion mutant
Assay: respiration area under curve with compound as sole nitrogen source, 24 h (OmniLog AUC (arbitrary units)); higher = more respiration / better utilisation as nitrogen source, active = 2000 or more; extreme values may be limits of the assay
Procedure: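 Biolog Phenotype MicroArray plates PM6-PM8: each di/tripeptide is the sole nitrogen source. Tetrazolium reduction was read in the OmniLog every 15 min for 24 h at 37°C and summarised as area under the respiration curve (arbitrary units). Values below 2000 count as no respiration. Strain is the dipeptide ABC transporter deletion mutant.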

SMILES	respiration area under curve
CC(C)C[C@H](N)C(=O)NCC(=O)NCC(=O)O (plate: PM8)	5290 (active)
NC(N)=NCCC[C@H](N)C(=O)N[C@@H](CC(=O)O)C(=O)O (plate: PM6)	7880 (active)
CSCC[C@H](N)C(=O)N[C@@H](CC(C)C)C(=O)O (plate: PM7)	247
N[C@@H](Cc1ccc(O)cc1)C(=O)N[C@@H](Cc1c[nH]c2ccccc12)C(=O)O (plate: PM7)	1770
C[C@H](NC(=O)CN)C(=O)O (plate: PM6)	48.2
C[C@H](N)C(=O)N[C@@H](CO)C(=O)O (plate: PM6)	6740 (active)
CSCC[C@H](N)C(=O)N[C@H](C(=O)O)C(C)C (plate: PM7)	1430
CC[C@H](C)[C@H](N)C(=O)N[C@@H](CO)C(=O)O (plate: PM6)	156
CC(C)[C@H](N)C(=O)N[C@@H](Cc1ccc(O)cc1)C(=O)O (plate: PM7)	3890 (active)
NCC(=O)N[C@@H](CC(N)=O)C(=O)O (plate: PM8)	13800 (active)
CC(C)C[C@@H](N)C(=O)N[C@@H](Cc1ccc(O)cc1)C(=O)O (plate: PM8)	0
N[C@@H](Cc1ccccc1)C(=O)N[C@@H](CCC(=O)O)C(=O)O (plate: PM8)	0
CC(C)[C@H](NC(=O)[C@@H](N)CCCN=C(N)N)C(=O)O (plate: PM6)	7970 (active)
N[C@@H](Cc1c[nH]c2ccccc12)C(=O)N[C@@H](Cc1ccc(O)cc1)C(=O)O (plate: PM7)	236
CC(C)[C@H](N)C(=O)N[C@@H](C)C(=O)O (plate: PM8)	207
CC[C@H](C)[C@H](N)C(=O)N[C@@H](CCC(N)=O)C(=O)O (plate: PM6)	873
C[C@@H](O)[C@H](NC(=O)CN)C(=O)O (plate: PM6)	15.8
C[C@@H](O)[C@H](N)C(=O)N[C@@H](Cc1ccccc1)C(=O)O (plate: PM8)	274
C[C@H](N)C(=O)N[C@@H](CC(=O)O)C(=O)O (plate: PM8)	2510 (active)
CC(C)C[C@H](N)C(=O)N1CCC[C@H]1C(=O)O (plate: PM8)	0

SMILES	respiration area under curve
CC(C)[C@@H](NC(=O)CN)C(=O)O (plate: PM8)	0
CC(C)[C@H](N)C(=O)N[C@@H](CCC(=O)O)C(=O)O (plate: PM8)	0
CC(C)[C@H](N)C(=O)N[C@@H](Cc1ccccc1)C(=O)O (plate: PM8)	3500 (active)
CC[C@H](C)[C@H](NC(=O)[C@@H](N)C(C)C)C(=O)O (plate: PM7)	842
CC(C)C(NC(=O)C1CCCN1)C(=O)O (stereo not given) (plate: PM8)	134
NCC(=O)NCC(=O)N[C@@H](Cc1ccccc1)C(=O)O (plate: PM8)	0
N[C@@H](Cc1c[nH]c2ccccc12)C(=O)NCC(=O)O (plate: PM7)	6.75
N[C@@H](CC(=O)O)C(=O)N[C@@H](CC(=O)O)C(=O)O (plate: PM6)	12.5
NC(=O)C[C@H](N)C(=O)N[C@@H](CCC(=O)O)C(=O)O (plate: PM6)	1590
NCC(=O)N[C@@H](Cc1ccccc1)C(=O)N[C@@H](Cc1ccccc1)C(=O)O (plate: PM8)	1840
N[C@@H](Cc1ccc(O)cc1)C(=O)N[C@@H](Cc1ccccc1)C(=O)O (plate: PM7)	3450 (active)
N[C@@H](CO)C(=O)N1CCC[C@H]1C(=O)O (plate: PM7)	0
NC(N)=NCCC[C@H](NC(=O)[C@@H](N)CCCN=C(N)N)C(=O)O (plate: PM6)	9250 (active)
O=C(O)[C@@H]1C[C@@H](O)CN1C(=O)[C@@H]1CCCN1 (plate: PM7)	0
NC(=O)CC[C@H](NC(=O)[C@@H](N)Cc1ccc(O)cc1)C(=O)O (plate: PM7)	10600 (active)
O=C(O)[C@H](CO)NC(=O)[C@@H]1CCCN1 (plate: PM8)	1290
O=C(O)[C@H](Cc1ccccc1)NC(=O)[C@@H]1CCCN1 (plate: PM7)	3470 (active)
C[C@H](N)C(=O)N[C@@H](C)C(=O)O (plate: PM6)	6250 (active)
NC(N)=NCCC[C@H](N)C(=O)N[C@@H](Cc1ccc(O)cc1)C(=O)O (plate: PM6)	8750 (active)
NC(N)=NCCC[C@H](N)C(=O)N[C@@H](CCC(=O)O)C(=O)O (plate: PM6)	8810 (active)

Reference: the supplement of paper PMC4206461
